# Screens from PubChem BioAssay.
# A selection: hits, their analogues and other compounds. The true share with any hit is near 12%.
# L major viab: inhibitors of Leishmania major promastigote growth; Leishmania major promastigotes, resazurin fluorescence viability; inhibition, % at 10 µM; actives 9% (n = 200,000); AID 1063; in the data active = inhibition above about 50%;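 also: promastigotes grown with compound for 44 hours at 28 °C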
# ROMK mod: modulators of human ROMK potassium channel. P48048. Tet-inducible ROMK, thallium flux fluorescence; actives lie on both sides. B-score at 10 µM. actives 2% (n = 130,000);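 active = signal ratio slope over the read window, or its plate-corrected B-score, at least 3 SD from the plate mean, either direction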;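 also: B-score of the F/F0 ratio slope over 7 to 12 s after thallium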
# Target sequence (P48048 whole entry, looked up): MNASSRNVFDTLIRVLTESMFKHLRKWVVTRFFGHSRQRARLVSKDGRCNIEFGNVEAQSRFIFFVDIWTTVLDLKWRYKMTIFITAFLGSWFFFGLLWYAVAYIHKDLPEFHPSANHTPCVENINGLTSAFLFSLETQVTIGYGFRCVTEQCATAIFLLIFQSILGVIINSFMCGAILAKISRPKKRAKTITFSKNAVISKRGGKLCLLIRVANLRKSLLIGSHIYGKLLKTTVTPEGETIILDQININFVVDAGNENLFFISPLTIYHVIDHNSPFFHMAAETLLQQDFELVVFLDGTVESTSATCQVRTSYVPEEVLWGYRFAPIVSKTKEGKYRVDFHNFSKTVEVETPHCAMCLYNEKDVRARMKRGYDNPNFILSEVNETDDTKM
# Calpain2 inh: inhibitors of pig calpain II; purified calpain II, fluorogenic peptide substrate, 30 min; inhibition, % at 16 µM; actives 0.37% (n = 220,000); AID 1236;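 active = inhibition above about 50%, limit read from the data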
# KCC2 mod: modulates chloride dependent transport by human KCC2 | B-score of Tl+ flux slope (higher = more flux/activation; lower = inhibition) at 10 µM | actives 2.2% (n = 190,000) | AID 1456 | KCC2 cells, thallium flux FluoZin-2 fluorescence;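 active = thallium flux slope and its plate-corrected score both differing from the plate sample mean at a set confidence after two filtering rounds, in either direction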;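 also: slope of fluorescence scaled to starting intensity during 10 to 20 s after thallium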
# WT yeast gro inh: growth inhibition of WT yeast, mitochondrial fusion screen; inhibition, % at 10 µM; mitochondrial fusion phenotypic screen, WT strain; actives 2.1% (n = 190,000); AID 1362; in the data active = inhibition above about 58%; tested in S. cerevisiae
# Numbers stand for hits; – = inactive; · = not tested or not shown.
SMILES,L major viab,ROMK mod,Calpain2 inh,KCC2 mod,WT yeast gro inh
O=C(c1ccccc1)N1N=C(c2ccccc2)CC1c1ccccc1O (stereo not given),–,–,–,–,67
N/C(Cc1ccc(Cl)cc1Cl)=N\OC(=O)c1ccccc1F,–,–,–,–,97.1
O=C(CN1N=C(c2ccccc2)CCC1=O)NCc1ccco1,–,·,–,–,–
O=C(N/N=C/c1ccccc1O)c1cc(=O)[nH]c2ccccc12,99,·,–,–,–
Cc1cc(NC(=O)CCN2C(=O)/C(=C\c3ccccc3)SC2=S)no1,·,·,–,–,·
COCCNC(=O)/C(C#N)=C1\N=C(N)c2ccccc21,58.8,·,–,–,–
CCN(CC)CCCNC(=O)c1cc2nc3c(c(C(F)(F)F)n2n1)CCc1ccccc1-3,96,–,–,–,–
COc1ccc(OC)c(C=Nc2ccccc2-c2nc3ccccc3[nH]2)c1,–,·,–,–,–
CNC(=S)N/N=C/c1ccccc1Cl,–,–,–,–,–
O=[N+]([O-])c1ccc(/C=N/Nc2ccc3ccccc3c2)o1,–,–,–,·,–
Cc1ccc(OCC(=O)c2cc(C)n(C)c2C)c([N+](=O)[O-])n1,52.9,·,–,–,–
O=C(Nc1ccc(/C=C/c2nc3ccccc3o2)cc1)c1ccc(F)cc1,–,·,–,·,–
CCOc1ccc2oc(C(=O)NC3CCN(Cc4ccccc4)CC3)c(C)c2c1,83,–,–,·,–
COc1cccc(N=Nc2c(N)[nH][nH]c2=O)c1,–,·,–,–,–
O=C(COC(=O)c1ccccn1)NCc1ccccc1Cl,–,–,–,–,–
O=C(Cc1nn[nH]n1)Nc1ccc(F)cc1F,·,·,–,–,·
O=C(CNCc1cccnc1)Nc1cc(C(F)(F)F)ccc1N1CCOCC1,·,·,–,–,·
Cc1ccc(S(=O)(=O)NCCC(=O)Nc2nnc(C3CC3)s2)cc1C,–,–,–,–,–
CCCn1c(SCC#N)nc2c(c1=O)C1(CCCC1)Cc1ccccc1-2,–,–,–,·,–
Cn1c2ccccc2c2ncn(CCCN3CCOCC3)c(=O)c21,–,·,–,–,–
COc1ccc(NC(=O)c2ccc(Cl)c(NC(=O)c3ccncc3)c2)cc1,76,·,–,·,–
Cc1ccc(Sc2ccc(NC(=O)CCl)cc2)cc1C,100,–,–,–,66
CCN(CC)C1=CC(=[N+]2CCCC2)CC(C)(C)C1,100,–,–,–,–
Cn1c(=O)c2c(ncn2CCC(=O)N/N=C/c2ccncc2)n(C)c1=O,·,·,–,–,·
c1ccc2c(C3=NNC(=NC4CCCCC4)SC3)c[nH]c2c1,93.0,·,74.8,–,–
SMILES,L major viab,ROMK mod,Calpain2 inh,KCC2 mod,WT yeast gro inh
Oc1c(N=NC(=S)Nc2ccccc2F)c2ccccc2n1Cc1ccccc1Cl,84.2,–,–,–,–
O=C1CSC(c2ccccc2F)N1CCN1CCCCC1 (stereo not given),78,–,–,–,–
CCc1cc2c(C)cc(=O)oc2cc1Oc1ncccc1[N+](=O)[O-],–,–,–,–,–
CCN(CCCNC(=O)CC(C(=O)N1CCc2ccccc21)n1ccnc1)c1cccc(C)c1 (stereo not given),100,–,–,–,–
CCN(Cc1cnn(C)c1)C(=O)c1ccc(OC2CCN(S(=O)(=O)N(C)C)CC2)cc1,–,–,–,–,–
CCOc1cc2[nH]c(=S)n(C(C)C)c(=O)c2cc1OCC,–,·,–,9.73,–
CCn1c(C)nc2cc(C(=O)N/N=C/c3ccc(OC)cc3)ccc21,–,–,–,–,–
O=C(c1cc2cc([N+](=O)[O-])ccc2oc1=O)n1cccn1,–,·,–,–,–
COc1ccc(C2=NO[C@@H]3C(=O)N(C4CCCCC4)C(=O)[C@H]23)cc1OC,–,–,–,·,–
CCCN(CCC)CCCNc1ccc(C(=O)Nc2cccc(OC)c2)cc1[N+](=O)[O-],98,–,–,–,–
COCCN=C1Sc2nc3ccc(C)cc3cc2CN1Cc1ccco1,60,–,–,–,–
CSc1ccc(C2c3[nH]c4ccccc4c3CCN2C(=O)c2cc(C)n(C)n2)cc1 (stereo not given),–,–,–,–,–
Cc1cc(C)nc(/N=C(\N)Nc2ccc(-c3ccccc3)cc2)n1,97.5,–,–,–,–
Cc1ccc(NC(=S)Nc2ccc(F)cc2)c(C)c1,–,–,–,–,–
Cc1ccc(OC(C)C(=O)N(Cc2cccs2)C2CCS(=O)(=O)C2)cc1C (stereo not given),·,·,–,–,·
O=C1/C(=C/c2ccncc2)CCc2ccccc21,·,–,–,–,·
COC(=O)c1ccsc1NC(=O)c1cccc(OC)c1,–,–,–,–,–
CCOC(=O)/C(=C\c1ccccc1)C(=O)c1cc(C(C)=O)c(Nc2ccccc2)s1,100.5,–,–,–,–
CCCc1cc(C(=O)Nc2cccc(Cl)c2)no1,–,·,–,–,–
CCc1ccc(NC(=O)C(=O)NNC(=O)COc2cccc(OC)c2)cc1,–,2.8,–,18,–
CCNC(=S)NNC(=O)c1cc(C)on1,–,–,–,–,–
CCCCN(CCCC)/C(N)=N/c1nc(C)cc(C)n1,–,–,–,–,–
CC(=O)C1=C(C)NC(SCC(=O)c2ccc(Cl)c(Cl)c2)=C(C#N)C1c1ccco1 (stereo not given),78,–,·,·,·
Cc1cccc(CN2C(=O)c3ccccc3Sc3ccc(C(=O)NCCN4CCOCC4)cc32)c1,99.8,–,–,–,–
CCN(C(=O)c1ccc2c(Cl)c3c(nc2c1)CCC3)c1ccc(C)c(C)c1,–,–,–,–,94.4
SMILES,L major viab,ROMK mod,Calpain2 inh,KCC2 mod,WT yeast gro inh
Cc1ccccc1NC(=O)COC(=O)c1cc(=O)c2ccccc2o1,–,–,–,–,–
CCN1CCCC1CNCc1cccc(OC)c1OCc1ccc(F)cc1 (stereo not given),63,–,–,–,–
Fc1nc(F)c(F)c(NCCCNc2c(F)c(F)nc(F)c2F)c1F,–,–,–,–,72
O=C(NCc1ccccn1)C1CCN(S(=O)(=O)c2cnc[nH]2)CC1,–,·,–,–,–
COC(=O)C1=C(C)NC(=O)NC1c1ccc(OCC(=O)N2CCCCC2)cc1 (stereo not given),–,–,–,–,–
Cc1cc(OCCOCCN(C)CCO)cc(C)c1Cl,95,·,–,–,–
O=C1CN(S(=O)(=O)c2ccccc2C(F)(F)F)CCN1,–,–,–,–,–
